# High-throughput results as filed in PubChem.
# Hits are enriched below; roughly 2.4% of the tested compounds scored in any of these assays.
# ADAM17 inh: inhibitors of human ADAM17. recombinant ADAM17, EDANS/DABCYL FRET peptide cleavage. 0.83% of 370,000 active. P78536. inhibition, % at 6.95 µM;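 active means inhibition above the mean of compounds lying between control limits plus 3 SD, set per campaign, cut at about 8.5% in these data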;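 further: 0% = DMSO-only wells as the low control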
# NRP1-CendR mod: modulators of CendR peptide binding to human neuropilin-1 | inhibition, % at 25 µM | O14786 | 0.85% of 360,000 active | FAM-RPARPAR peptide binding to NRP-1, fluorescence polarization;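 active means inhibition or corrected inhibition above about 18%, plus a signal ratio from 0.5 to 1.5, limit read from the data, passing the limit was not always enough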
# A3A deaminase: human APOBEC3A DNA deaminase inhibition; inhibition, % at 20 µM; recombinant A3A, FAM/TAMRA ssDNA deamination fluorescence; 0.41% of 330,000 active;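 active means at least 40% inhibition at 20 µM here, with at most 30% in a related deaminase screen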;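 further: plate controls were A3A with DMSO for no effect and wells lacking A3A enzyme for full effect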
# ADAM10 inh: inhibits human ADAM10; AID 720582; inhibition, % at 7 µM; 0.62% of 370,000 active; recombinant ADAM10, EDANS/DABCYL FRET peptide cleavage, 3 h;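 active means inhibition above a per-campaign cutoff equal to the mean of compounds falling between control-based bounds plus 3 SD, cut at about 20% in these data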;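 further: 0% = DMSO wells while the 100% control is not disclosed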
# APOBEC3G inh: inhibitors of human APOBEC3G DNA deaminase; Q9HC16; recombinant A3G, ssDNA deamination FAM/TAMRA fluorescence; inhibition, % at 20 µM; 0.28% of 330,000 active; AID 493012;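 active means inhibition of at least 40% at 20 µM, with no more than 30% in the related APOBEC3A deaminase screen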;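 further: plate controls were DMSO wells with A3G for no effect and wells lacking A3G enzyme for full effect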
# Target sequence (Q9HC16 whole entry, looked up): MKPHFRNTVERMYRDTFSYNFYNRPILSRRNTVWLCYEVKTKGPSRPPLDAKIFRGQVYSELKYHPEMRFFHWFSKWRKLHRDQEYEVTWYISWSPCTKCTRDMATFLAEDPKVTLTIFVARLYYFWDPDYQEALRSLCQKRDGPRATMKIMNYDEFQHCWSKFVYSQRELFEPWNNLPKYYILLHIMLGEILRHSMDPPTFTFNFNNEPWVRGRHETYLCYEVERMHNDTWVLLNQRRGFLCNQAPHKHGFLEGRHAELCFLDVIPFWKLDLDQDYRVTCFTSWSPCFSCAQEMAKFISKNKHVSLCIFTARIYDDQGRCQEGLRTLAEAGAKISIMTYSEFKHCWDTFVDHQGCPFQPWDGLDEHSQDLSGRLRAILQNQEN
# ADAM10 confirm: human ADAM10 inhibition, confirmation; shares compounds with ADAM10 inh; ADAM10 QFRET peptide cleavage, EDANS fluorescence; inhibition, % at 6.95 µM; 1% of 2,100 active; AID 743208;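 active means inhibition above about 20% chosen separately for each screening run, limit read from the data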;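 further: 0% = DMSO wells and 100% = marimastat wells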
# ADAM17 counter: counter-screen for ADAM10 exosite inhibitors: inhibitors of human ADAM17 | inhibition, % at 6.95 µM | shares compounds with ADAM10 inh | 0.5% of 2,100 active | ADAM17 QFRET peptide cleavage, EDANS fluorescence;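 active means mean triplicate inhibition above the solvent-only control wells' mean plus 3 SD, cut at about 12% in these data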;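 further: 0% = DMSO wells and 100% = marimastat wells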
# ADAM10 counter: ADAM10 inhibition, counter-screen for ADAM17 exosite hits; shares compounds with ADAM17 inh; inhibition, % at 6.95 µM; AID 743256; 47% of 2,900 active; recombinant ADAM10, EDANS/DABCYL FRET peptide cleavage, 3 h;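 active means mean inhibition over the triplicate runs exceeds the activity threshold set in the earlier primary screen, cut at about 20% in these data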;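 further: 0% = DMSO wells and 100% = marimastat wells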
# ADAM17 confirm: confirmation of inhibitors of human ADAM17. shares compounds with ADAM17 inh. recombinant ADAM17, EDANS/DABCYL QFRET peptide cleavage. inhibition, % at 6.95 µM. 65% of 2,900 active. AID 743257;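 active means mean inhibition across replicates above the hit cutoff set in the primary screen, cut at about 8.5% in these data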;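 further: 0% = DMSO wells and 100% = marimastat wells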
# Active calls of the source: *; . = no result shown.
SMILES,ADAM17 inh,NRP1-CendR mod,A3A deaminase,ADAM10 inh,APOBEC3G inh,ADAM10 confirm,ADAM17 counter,ADAM10 counter,ADAM17 confirm
COC(=O)c1cc2c(c3c4cc(F)ccc4n(S(=O)(=O)c4ccccc4)c13)C(=O)N(Cc1ccco1)C2,-4,.,.,-8,.,.,.,.,.
Cc1nn(Cc2ccccc2Cl)c2sc(C(=O)NCc3ccc4c(c3)OCO4)cc12,12*,-2,-1,23*,-7,6,3,12,12*
CCOC(=O)c1sc(NC(=O)CN2C(=O)NC3(CC(C)CC(C)(C)C3)C2=O)cc1C (centres undefined),13*,-1,3,24*,5,1,1,18,14*
CCc1cc(Cn2nc(-c3ccccc3)cc2C(=O)NCc2ccc(C)cc2)on1,9.1*,-2,-3,29*,-4,8,3,24*,13*
CN(C)C(=O)c1ccc(NC(=O)c2cc(-c3ccco3)nc3ccccc23)cc1,-58,-3,37,-174,13,.,.,.,.
COC(=O)C1=C(C)N(Cc2cccc(C(F)(F)F)c2)C(=NCc2ccc(OC)cc2)NC1c1ccccc1 (centres undefined),2,.,.,5,.,.,.,.,.
O=C(CSc1nc2ccccc2s1)NNC(=S)Nc1ccc(Br)cc1,13*,-12,-1,21*,0,3,1,12,7
C[C@@H]1CCCCO[C@@H](CN(C)S(=O)(=O)c2ccccc2)[C@@H](C)CN([C@H](C)CO)C(=O)c2cc(NS(=O)(=O)c3ccc(F)cc3)ccc2O1,17*,-5,.,27*,.,4,0,28*,15*
O=C(Nc1c(F)cc(F)cc1Br)c1cc(S(=O)(=O)N2CCN(c3ccccn3)CC2)ccc1F,0,-1,0,2,-4,.,.,.,.
COc1ccc(CN=C2NN=C(c3cccc(OC)c3)CS2)cc1,-1,-10,3,2,-2,.,.,.,.
CC(C)(C)c1ccc(S(=O)(=O)Nc2ccc(C(O)(C(F)(F)F)C(F)(F)F)cc2)cc1,27*,-3,.,62*,.,3,1,54*,31*
Cc1ccc(NC(=O)Cc2ccc(Cl)c(Cl)c2)cc1S(=O)(=O)N(C)C,15*,0,1,28*,0,3,1,17,9.6*
C#CCN(C[C@H]1[C@H](OC(=O)NCc2ccccc2F)[C@H](OC(=O)NCc2ccccc2F)C[C@H]2C(=O)N(c3ccccc3)C(=O)[C@@H]12)S(=O)(=O)c1ccc(C)cc1,9.0*,6,.,29*,.,7,2,9,5
CCOC(=O)C1Nc2ccc(C(F)(F)F)cc2C2c3ccccc3CC12 (centres undefined),-2,-4,3,-1,5,.,.,.,.
Nc1ccc2c(c1)Cc1cc(N)c(Cl)cc1-2,12*,0,.,27*,.,9,5,-5,4
COc1cccc(-c2csc(N3CCN(CC(=O)NNC(=O)c4ccc(Br)cc4)CC3)n2)c1,3,-3,2,6,2,.,.,.,.
c1cnc(SCC2CCCCC2)c(-c2nc3ccccc3[nH]2)c1,-2,.,.,-9,.,.,.,.,.
CS(=O)(=O)N1CCC(C(=O)NCC2COc3ccccc3O2)CC1 (centres undefined),-1,.,.,-1,.,.,.,.,.
CC(/C=N/n1c(-c2cccnc2)n[nH]c1=S)=C\c1ccccc1,-2,-6,-4,0,23,.,.,.,.
Cc1ccc(NC(=S)NNC(=O)CSc2nnc(SCc3cccc4ccccc34)s2)cc1,9.3*,.,.,21*,.,5,1,26*,11*
